{
  "source": "PubChem BioAssay (NCI)",
  "note": "This is part of a sample that, as a whole, favours compounds with a hit. Of some 79,000 tested, about 15% had one in any assay. Calls of active or inactive are those of the source. Rule as the data show it: active = growth inhibition above about 70%; inactive = the rest.",
  "data": [
    {"test": "NCI Yeast Anticancer Drug Screen. Data for the rad50 strain (AID 155);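 also: 0% = growth of vehicle-only cultures of the same strain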", "conditions": "S. cerevisiae rad50 strain growth inhibition; at 5.0 µM (retest, dose inferred, filed as 0.5); hits give high values", "procedure,_shortened": "(§1)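 Vehicle-treated cultures provide the reference for the growth inhibition reported for compound-exposed, repair-deficient yeast.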", "values": [
      {"smiles": "CC(=O)Oc1ccccc1C(=O)/C=C/c1ccccc1", "growth inhibition": "3% (inactive)"},
      {"smiles": "CN(C)C(=S)/N=c1\\ssc(=S)n1-c1ccccc1", "growth inhibition": "17% (inactive)"},
      {"smiles": "CCOC(=O)C(NS(=O)(=O)c1ccccc1)(C(F)(F)F)P(=O)(OCC(C)C)OCC(C)C", "note": "(stereo not drawn)", "growth inhibition": "4% (inactive)"},
      {"smiles": "CC(C)Nc1nc(NC(C)C)c2cnn(-c3ccccc3)c2n1", "growth inhibition": "0% (inactive)"},
      {"smiles": "CCCCCCCCC1(OCCCS(=O)(=O)O)COc2ccccc2OCCOCCOc2ccccc2OC1", "growth inhibition": "-13% (inactive)"},
      {"smiles": "Oc1ccc2c(c1)Cc1ccccc1-2", "growth inhibition": "1% (inactive)"},
      {"smiles": "CCOC(=O)N1C2C=CC(=O)C(C=C2)N1C(=O)OCC", "note": "(stereo not drawn)", "growth inhibition": "-1% (inactive)"},
      {"smiles": "CC(=O)OCc1ccc2c(c1)C(O)NC(=O)O2", "note": "(stereo not drawn)", "growth inhibition": "8% (inactive)"},
      {"smiles": "CC(C)=CCc1ccc(O)cc1", "growth inhibition": "-24% (inactive)"},
      {"smiles": "CCCCCCCCC(=O)Cl", "growth inhibition": "11% (inactive)"},
      {"smiles": "O=S1(=O)C(C(O)(c2ccccc2)c2ccccc2)CCCN1c1ccccc1", "note": "(stereo not drawn)", "growth inhibition": "4% (inactive)"},
      {"smiles": "CCCCCCCCCCCCNCC(=O)O", "growth inhibition": "-2% (inactive)"},
      {"smiles": "CC(C)=CCc1c2c(c(O)c3c(=O)c(-c4ccc(O)cc4O)coc13)C=CC(C)(C)O2", "growth inhibition": "-20% (inactive)"},
      {"smiles": "O=C(CCC(O)(c1ccccc1)c1ccccc1)c1ccccc1", "growth inhibition": "-4% (inactive)"},
      {"smiles": "CS(=O)(=O)OCCN(CCOS(C)(=O)=O)c1ccc(C=Nc2ccc(-c3csc(-c4ccc(Br)cc4)n3)cc2)cc1", "growth inhibition": "33% (inactive)"},
      {"smiles": "O=P(O)(CN1CCN(CP(=O)(O)c2ccccc2)CCN(CP(=O)(O)c2ccccc2)CC1)c1ccccc1", "growth inhibition": "17% (inactive)"},
      {"smiles": "CC(C)c1ccc2c(c1)CCC1C(C)(CN)CCCC21C", "note": "(stereo not drawn)", "growth inhibition": "27% (inactive)"},
      {"smiles": "Cc1ccc(S(=O)(=O)NNc2nc(N3CCOCC3)nc(N3CCOCC3)n2)cc1", "growth inhibition": "1% (inactive)"},
      {"smiles": "O=C1OC(CC(=O)c2ccc(Cl)cc2Cl)C(Cl)=C1Cl", "note": "(stereo not drawn)", "growth inhibition": "0% (inactive)"},
      {"smiles": "CCOC(=O)c1ccc(-n2c(C)nc3ccc(Br)cc3c2=O)cc1", "growth inhibition": "-4% (inactive)"},
      {"smiles": "CCN(CC)CCOc1ccc(C=C2c3ccccc3-c3ccccc32)cc1", "growth inhibition": "98% (active)"},
      {"smiles": "Cc1nn(C(=O)c2ccccc2O)c2c1C(c1ccc(O)cc1O)SC(N)=N2", "note": "(stereo not drawn)", "growth inhibition": "-31% (inactive)"},
      {"smiles": "CN(NC(=O)/C(=C/c1cc(Cl)cc(Cl)c1O)NC(=O)c1ccccc1)c1cnn(-c2ccccc2)c(=O)c1Cl", "growth inhibition": "15% (inactive)"},
      {"smiles": "Cn1c(=S)c2[nH]c(SCc3ccncc3)nc2n(C)c1=O", "growth inhibition": "-2% (inactive)"},
      {"smiles": "O=C1N=c2ccc(Br)cc2=C1c1sc(=O)n(Cc2nc3ccccc3[nH]2)c1O", "growth inhibition": "3% (inactive)"},
      {"smiles": "N#C/C(=C\\c1cccnc1)c1csc2ccccc12", "growth inhibition": "2% (inactive)"},
      {"smiles": "Cc1nn(CCO)c(=O)c(C#N)c1C", "growth inhibition": "1% (inactive)"},
      {"smiles": "CN(/N=C/c1ccc(C(=O)O)cc1)C1=NCCCCN1", "growth inhibition": "-2% (inactive)"},
      {"smiles": "C=CCCCN1C(=O)C2C3c4ccccc4C(C=O)(c4ccccc43)C2C1=O", "note": "(stereo not drawn)", "growth inhibition": "29% (inactive)"},
      {"smiles": "CC(Cc1ccccc1)N1C(=O)C=CC1=O", "note": "(stereo not drawn)", "growth inhibition": "45% (inactive)"},
      {"smiles": "O=C(Nc1c(Cl)cc([N+](=O)[O-])cc1Cl)/C(=N\\Nc1cccc(Cl)c1)c1c(O)c2ccccc2oc1=O", "growth inhibition": "15% (inactive)"},
      {"smiles": "C/C(=N/O)c1ccc2c(c1)C(=NO)c1cc(/C(C)=N/O)ccc1-2", "growth inhibition": "19% (inactive)"},
      {"smiles": "CCCCCCCCCCCC(=O)NC(CCC(=O)O)C(=O)O", "note": "(stereo not drawn)", "growth inhibition": "4% (inactive)"},
      {"smiles": "O=C1c2ccccc2C(=O)c2c1cccc2[N+](=O)[O-]", "growth inhibition": "84% (active)"},
      {"smiles": "C/C=C\\C=N\\NC(N)=S", "growth inhibition": "4% (inactive)"},
      {"smiles": "Oc1c(Cl)cc(C(c2cc(Cl)c(O)c(Cl)c2)C(c2cc(Cl)c(O)c(Cl)c2)c2cc(Cl)c(O)c(Cl)c2)cc1Cl", "growth inhibition": "99% (active)"},
      {"smiles": "S=C1NC2=C(CSC/C2=C\\c2ccccc2)C(c2ccccc2)N1", "note": "(stereo not drawn)", "growth inhibition": "10% (inactive)"},
      {"smiles": "O=[N+]([O-])c1cccc2nc3ccccc3c(NCCNCCO)c12", "growth inhibition": "89% (active)"},
      {"smiles": "COC12C=CC(CC1)c1c2c(O)c2ccncc2c1O", "note": "(stereo not drawn)", "growth inhibition": "9% (inactive)"}
    ]},
    {"test": "NCI Yeast Anticancer Drug Screen. Data for the rad50 strain (AID 155);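 also: 0% = growth of vehicle-only cultures of the same strain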", "conditions": "S. cerevisiae rad50 strain growth inhibition; at 50.0 µM (retest, dose inferred, filed as 5.0); hits give high values", "procedure,_shortened": "as §1", "values": [
      {"smiles": "CC(=O)Oc1ccccc1C(=O)/C=C/c1ccccc1", "growth inhibition": "82% (active)"},
      {"smiles": "CN(C)C(=S)/N=c1\\ssc(=S)n1-c1ccccc1", "growth inhibition": "100% (active)"},
      {"smiles": "CCOC(=O)C(NS(=O)(=O)c1ccccc1)(C(F)(F)F)P(=O)(OCC(C)C)OCC(C)C", "note": "(stereo not drawn)", "growth inhibition": "-2% (inactive)"},
      {"smiles": "CC(C)Nc1nc(NC(C)C)c2cnn(-c3ccccc3)c2n1", "growth inhibition": "55% (inactive)"},
      {"smiles": "CCCCCCCCC1(OCCCS(=O)(=O)O)COc2ccccc2OCCOCCOc2ccccc2OC1", "growth inhibition": "87% (active)"},
      {"smiles": "Oc1ccc2c(c1)Cc1ccccc1-2", "growth inhibition": "70% (active)"},
      {"smiles": "CCOC(=O)N1C2C=CC(=O)C(C=C2)N1C(=O)OCC", "note": "(stereo not drawn)", "growth inhibition": "43% (inactive)"},
      {"smiles": "CC(=O)OCc1ccc2c(c1)C(O)NC(=O)O2", "note": "(stereo not drawn)", "growth inhibition": "45% (inactive)"},
      {"smiles": "CC(C)=CCc1ccc(O)cc1", "growth inhibition": "97% (active)"},
      {"smiles": "CCCCCCCCC(=O)Cl", "growth inhibition": "82% (active)"},
      {"smiles": "O=S1(=O)C(C(O)(c2ccccc2)c2ccccc2)CCCN1c1ccccc1", "note": "(stereo not drawn)", "growth inhibition": "32% (inactive)"},
      {"smiles": "CCCCCCCCCCCCNCC(=O)O", "growth inhibition": "80% (active)"},
      {"smiles": "CC(C)=CCc1c2c(c(O)c3c(=O)c(-c4ccc(O)cc4O)coc13)C=CC(C)(C)O2", "growth inhibition": "95% (active)"},
      {"smiles": "O=C(CCC(O)(c1ccccc1)c1ccccc1)c1ccccc1", "growth inhibition": "97% (active)"},
      {"smiles": "CS(=O)(=O)OCCN(CCOS(C)(=O)=O)c1ccc(C=Nc2ccc(-c3csc(-c4ccc(Br)cc4)n3)cc2)cc1", "growth inhibition": "95% (active)"},
      {"smiles": "O=P(O)(CN1CCN(CP(=O)(O)c2ccccc2)CCN(CP(=O)(O)c2ccccc2)CC1)c1ccccc1", "growth inhibition": "65% (inactive)"},
      {"smiles": "CC(C)c1ccc2c(c1)CCC1C(C)(CN)CCCC21C", "note": "(stereo not drawn)", "growth inhibition": "100% (active)"},
      {"smiles": "Cc1ccc(S(=O)(=O)NNc2nc(N3CCOCC3)nc(N3CCOCC3)n2)cc1", "growth inhibition": "-4% (inactive)"},
      {"smiles": "O=C1OC(CC(=O)c2ccc(Cl)cc2Cl)C(Cl)=C1Cl", "note": "(stereo not drawn)", "growth inhibition": "20% (inactive)"},
      {"smiles": "CCOC(=O)c1ccc(-n2c(C)nc3ccc(Br)cc3c2=O)cc1", "growth inhibition": "-6% (inactive)"},
      {"smiles": "CCN(CC)CCOc1ccc(C=C2c3ccccc3-c3ccccc32)cc1", "growth inhibition": "99% (active)"},
      {"smiles": "Cc1nn(C(=O)c2ccccc2O)c2c1C(c1ccc(O)cc1O)SC(N)=N2", "note": "(stereo not drawn)", "growth inhibition": "28% (inactive)"},
      {"smiles": "CN(NC(=O)/C(=C/c1cc(Cl)cc(Cl)c1O)NC(=O)c1ccccc1)c1cnn(-c2ccccc2)c(=O)c1Cl", "growth inhibition": "43% (inactive)"},
      {"smiles": "Cn1c(=S)c2[nH]c(SCc3ccncc3)nc2n(C)c1=O", "growth inhibition": "7% (inactive)"},
      {"smiles": "O=C1N=c2ccc(Br)cc2=C1c1sc(=O)n(Cc2nc3ccccc3[nH]2)c1O", "growth inhibition": "-8% (inactive)"},
      {"smiles": "N#C/C(=C\\c1cccnc1)c1csc2ccccc12", "growth inhibition": "86% (active)"},
      {"smiles": "Cc1nn(CCO)c(=O)c(C#N)c1C", "growth inhibition": "17% (inactive)"},
      {"smiles": "CN(/N=C/c1ccc(C(=O)O)cc1)C1=NCCCCN1", "growth inhibition": "29% (inactive)"},
      {"smiles": "C=CCCCN1C(=O)C2C3c4ccccc4C(C=O)(c4ccccc43)C2C1=O", "note": "(stereo not drawn)", "growth inhibition": "25% (inactive)"},
      {"smiles": "CC(Cc1ccccc1)N1C(=O)C=CC1=O", "note": "(stereo not drawn)", "growth inhibition": "98% (active)"},
      {"smiles": "O=C(Nc1c(Cl)cc([N+](=O)[O-])cc1Cl)/C(=N\\Nc1cccc(Cl)c1)c1c(O)c2ccccc2oc1=O", "growth inhibition": "15% (inactive)"},
      {"smiles": "C/C(=N/O)c1ccc2c(c1)C(=NO)c1cc(/C(C)=N/O)ccc1-2", "growth inhibition": "98% (active)"},
      {"smiles": "CCCCCCCCCCCC(=O)NC(CCC(=O)O)C(=O)O", "note": "(stereo not drawn)", "growth inhibition": "-2% (inactive)"},
      {"smiles": "O=C1c2ccccc2C(=O)c2c1cccc2[N+](=O)[O-]", "growth inhibition": "90% (active)"},
      {"smiles": "C/C=C\\C=N\\NC(N)=S", "growth inhibition": "5% (inactive)"},
      {"smiles": "Oc1c(Cl)cc(C(c2cc(Cl)c(O)c(Cl)c2)C(c2cc(Cl)c(O)c(Cl)c2)c2cc(Cl)c(O)c(Cl)c2)cc1Cl", "growth inhibition": "98% (active)"},
      {"smiles": "S=C1NC2=C(CSC/C2=C\\c2ccccc2)C(c2ccccc2)N1", "note": "(stereo not drawn)", "growth inhibition": "96% (active)"},
      {"smiles": "O=[N+]([O-])c1cccc2nc3ccccc3c(NCCNCCO)c12", "growth inhibition": "98% (active)"},
      {"smiles": "COC12C=CC(CC1)c1c2c(O)c2ccncc2c1O", "note": "(stereo not drawn)", "growth inhibition": "89% (active)"}
    ]}
  ]
}
